Hits are enriched below; roughly 13% of the tested compounds scored in any of these assays.
HCV inhibitor – HCV inhibition; Huh7.5.1 HCVcc-Cre infection, luciferase reporter, 44 h; AID 651820; 3.4% of 340,000 active; Potency, µM (highest dose often 41.8 µM), hits mostly inhibitors
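Antiviral activity was scored by luciferase reporter output from cells infected with HCVcc-Cre (~0.5 moi) in presence of compound, 44 h infection period, cells seeded 1,000/well 4 h prior.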
Pf growth 48h – inhibits P. falciparum growth in the first generation, 48 h | Potency, µM (series often up to 28.7 µM), usual class: inhibitors | AID 504832 | 5.9% of 310,000 active | P. falciparum luciferase growth in erythrocytes, 48 h
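Growth was read as firefly luciferase luminescence after a 48 h, 37 C, 5% CO2 exposure of compounds to reporter-bearing P. falciparum cultures (0.1% parasitemia, 2% hematocrit final) in Albumax-supplemented RPMI 1640.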
HCMV antiviral – blocks human cytomegalovirus replication | HFF cells, HCMV-luciferase reporter, 72 h; hits give low values | activity change, negative = inhibition, % at 57.5 µM | 4.5% of 410,000 active | AID 1259415; in the data active = activity change below about -60%; inconclusive = no clear call, values can overlap the other calls; inactive = above about -39%
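HFF cells seeded 16 h at 37C, treated with compounds, infected with luciferase-reporter HCMV at MOI 1 PFU/cell; luciferase read at 72 h post infection, normalized to buffer-only and Salinomycin controls.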
Pf growth 96h – P. falciparum growth inhibition at 96 hours; P. falciparum luciferase reporter growth, 96 h; Potency, µM (titrated, usually from 28.7 µM), actives largely listed as inhibitors; 6.9% of 320,000 active; AID 504834
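Two-generation exposure (96 h) targets delayed-death phenotype. Reporter parasites carrying integrated firefly luciferase, in red cells at 2% hematocrit and 0.05% parasitemia final, kept at 37 C, 5% CO2; luminescence loss indicates inhibition.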
A number is an active result; . = inactive; ? = inconclusive; / = no result given; ! = a repeat was not active; [ ] = remark or other dose. Unless noted, calls follow the shape of the dose curve; as a rule, active = well fitted inhibition curve with a large enough effect; inconclusive = small, poorly fitted or top-dose-only effect, or another doubt; inactive = no such curve, though single readings can be large or run the other way.

SMILES	HCV inhibitor	Pf growth 48h	HCMV antiviral	Pf growth 96h
COc1cc(Cl)c(C)cc1Nc1c2c(nc3ccccc13)CCC2	/	/	-100.7	/
CC(=O)c1cccc(NC(=O)NC2CCCc3ccccc32)c1 (configuration not stated)	?	.	-70	?
COc1ccc(C(CNC(=O)c2cc(S(=O)(=O)N3CCCC3)ccc2Cl)N2CCCC2)cc1 (configuration not stated)	?	?	.	9.3µM
COc1ccc(CNC(=O)c2ccc(NC(=O)N3CCCCc4ccccc43)cc2)c(OC)c1	/	/	.	/
Cc1ccc(CNC(=O)C(CC(C)C)N2Cc3ccccc3C2=O)cc1 (configuration not stated)	/	/	.	/
CCc1ccccc1-n1c(C)nc2cc(C(=O)NCCc3ccc(Cl)cc3)ccc21	/	/	.	/
CCCn1c(CCC(=O)Nc2ccccc2Cc2ccccc2)nc2cc(S(=O)(=O)N3CCOCC3)ccc21	?	/	.	2.3µM
N#CC1(NC(=O)COC(=O)c2cc(O)c3ccccc3c2O)CCCCC1	.	?	/	12µM
O=S(=O)(c1ccc2ccccc2c1)N1CCC(c2nc(-c3ccncc3)no2)CC1	8.9µM	13µM	-73	?
Cc1ccc(N(C)S(=O)(=O)c2cccc(C(=O)N(C)Cc3cnn(-c4ccccc4)c3)c2)cc1	?	?	-67	?
CCCCNC(=O)c1ccc2c(c1)ncn2-c1cc(OC)ccc1OC	/	/	.	/
CN(C)c1ccc(-c2n(C)c3ccccc3[n+]2C)cc1	8.9µM	?	-97	/
O=C(NCc1ccccc1Cl)c1ccc(CSCc2ccccc2Cl)o1	/	/	.	/
CCN1/C(=C/c2ccc3cc(C)ccc3[n+]2CC)Sc2cc(C)ccc21	2.5µM	?	-100	?
COc1ccc(-c2nnc3c4ccccc4c(C)nn23)cc1S(=O)(=O)N1CCN(CCO)CC1	?	4.7µM	.	2.6µM
CCCc1ccccc1OCCNC(C)=O	.	.	.	8.3µM
CCOc1ccccc1CNCCNCC(C)O (configuration not stated)	.	.	.	9.3µM
CCOC(=O)c1c(C)oc2c1cc(NS(=O)(=O)c1ccc(C)cc1)c1ccccc12	/	/	.	/
CCN(CC)CCNC(=O)c1sc2nc(C)cc(C)c2c1-n1cccc1	/	/	.	/
COc1ccc(-c2cc(C(F)(F)F)nc(SCCC(=O)Nc3ccc(F)cc3F)n2)cc1	/	/	.	/
O=C(O)COc1ccccc1/C=N/NC(=O)CSc1nc2ccccc2c(=O)n1-c1ccccc1	.	.	.	.
NC(=O)CC(NC(=O)c1ccc(Br)cc1)c1ccc(N2CCC(Cc3ccccc3)CC2)c([N+](=O)[O-])c1 (configuration not stated)	?	.	.	.
CCOc1ccc2[nH]c(=O)c(C(c3nnnn3C3CCCCC3)N3CCN(CC)CC3)cc2c1 (configuration not stated)	.	?	.	.[5.75 µM]
Cc1ccc2c(c1)c1c(c(=O)n(Cc3ccccc3)c(=O)n1CC(=O)Nc1ccccc1F)n2C	/	/	.	/
CC(C)(CCO)Nc1ncnc2onc(-c3ccc(F)cc3)c12	.	.	-64	.
SMILES	HCV inhibitor	Pf growth 48h	HCMV antiviral	Pf growth 96h
CCOC(=O)c1c(NC(=O)CSc2cn(CCNC(=O)c3ccc(OC)cc3)c3ccccc23)sc2c1CCCC2	/	/	.	/
CCN(C(=O)C1CCCN(c2ncnc3c2nc2n3CCCCC2)C1)c1cccc(Cl)c1 (configuration not stated)	.	?	-87!	?
COc1cccc(C(=O)N=c2sc3c(C)ccc(OC)c3n2C)c1	?	.	.	.
O=C(CSc1nnc(Cn2c(=O)sc3ccccc32)n1-c1ccccc1)Nc1nccs1	.	?	.	4.7µM
O=C(CNC(=S)N(Cc1ccccc1Cl)C1CCCC1)NCCN1CCOCC1	.	10.4µM	.	.
O=C(NC1CC2CCC(C1)N2Cc1nnnn1Cc1ccco1)NC12CC3CC(CC(C3)C1)C2 (configuration not stated)	.	12µM	?	/
Cc1cn2c(=O)c(S(=O)(=O)NC(C)c3ccccc3)c(C)nc2s1 (configuration not stated)	/	/	.	/
O=c1cc(N2CCN(c3ccc(F)cc3)CC2)[nH]c(=O)n1-c1cccc(Br)c1	/	/	.	/
CCCC(=O)N1CCN(c2nc3ccc(F)cc3s2)CC1	/	/	.	/
CC1(C)C2CCC1(C)C(NCC(O)COc1ccc(C#N)cc1)C2 (configuration not stated)	.	/	.	4.1µM
COc1ccc(NC(=O)CCCN2C(=O)CCn3nc(-c4cn(C)c5ccccc45)cc32)cc1	/	/	.	/
O=S(=O)(NCc1ccncc1)c1ccc(S(=O)(=O)NCC2CCCO2)cc1 (configuration not stated)	13µM	.	.	?
O=C(CS(=O)(=O)c1cn(Cc2ccc(Cl)cc2)c2ccccc12)N1CCCC1	.	/	.	8.3µM
CCOc1ccc(OCCC(=O)OCC(=O)Nc2cccc(S(=O)(=O)N3CCCCC3)c2)cc1	?	/	.	/
CCCN1CCN(CCNC(=O)Nc2cc(OC)cc(OC)c2)CC1	/	/	.	/
Cc1ccc(N2CC(C(=O)Nc3ccc(Br)cc3)CC2=O)cc1 (configuration not stated)	/	/	.	/
CCOC(=O)N1CCC(=NNc2ccnc3cc(Cl)ccc23)CC1	?	?	.	2.62µM
COC(=O)c1ccc2c(=O)n(CC3CCCO3)c(SCC(=O)Nc3ccccc3OC)nc2c1 (configuration not stated)	.	?	.	.
Cc1ccccc1NC(=S)NC(C)C(c1cccs1)N1CCOCC1 (configuration not stated)	.[8.37 µM]	?	.	?
COc1ccc(NC(=O)C2CCN(S(=O)(=O)c3ccc4c(c3)CCCC(=O)N4)CC2)cc1OC	/	/	.	/
Cn1c(=O)n(C/C=C/c2ccccc2)c(=O)c2c1nc1n2CCN1c1ccc(Cl)cc1	/	/	.	/
N#CC1=C2N=C(N)c3ccccc3N2C2=C(C(=O)CCC2)C1c1ccc(F)cc1 (configuration not stated)	13µM	?	.	?
Cc1cccc([C@@H]2[C@@H]3C(=O)N(Cc4ccccc4)C(=O)[C@@H]3[C@]3(CC(C)C)C(=O)N(c4cccc(Br)c4)C(=O)N23)c1	.	?	/	?
Cc1ccc[n+](C2=C([O-])c3ccccc3C(=O)C2=O)c1	/	/	.	/
COc1ccc(-n2ncc3c(=O)n(CC(=O)Nc4ccc5c(c4)OCCO5)cnc32)cc1	.	.	-60	4.7µM
SMILES	HCV inhibitor	Pf growth 48h	HCMV antiviral	Pf growth 96h
C=CCN=C1N[C@@H](c2ccccc2)C(C(=O)OC)=C(C)N1CCOC	.	.	.	10µM!
COc1ccc(C2C(C#N)=C(C)NC3=C2C(=O)c2ccccc23)cc1 (configuration not stated)	.	.	?	?
CCCCCCNC(=O)N[C@H](C(=O)NCCC[C@H]1CN2C(=NC[C@H]2C)N1CCC(c1ccccc1)c1ccccc1)C(C)O (some centres not stated)	/	9.3µM	/	2.9µM
COc1ccccc1NC(=O)C(C)Sc1nc2ccccc2c(=O)n1CC1CCCO1 (configuration not stated)	?	10µM	.	?
Cc1ccc(Cn2c(=O)n(-c3cc(C)cc(C)c3)c(=O)c3oc4ccccc4c32)cc1	/	/	.	/
COc1ccc(C(CNC(=O)c2ccc(C)c(S(=O)(=O)N3CCCCC3)c2)N2CCCC2)cc1 (configuration not stated)	.	/	.	/
CCN(CC)CCN(C(=O)c1ccco1)c1nc2ccc(F)cc2s1	/	/	.	/
Cc1ccc(N(Cc2ccccc2)C(=O)c2cc(S(=O)(=O)N3CCOCC3)ccc2N2CCCC2)cc1	?	2.6µM	-61	?
CCN1/C(=C/c2ccc3ccccc3[n+]2CC)C=Cc2ccccc21	4.5µM	/	-104	?
CC1(C)Cc2ccccc2C(Nn2cnnc2)=N1	.	/	.	.
COc1ccc(C(=O)Nc2ccc3nc(N4CCN(C)CC4)cc(C)c3c2)c(OC)c1	?	7.4µM	.	.
CCN1C(=O)c2ccccc2S(=O)c2ccc(C(=O)N3CCN(c4ccccc4OC)CC3)cc21 (configuration not stated)	/	/	.	/

Source: PubChem BioAssay
